Experimental data reported in PubChem BioAssay.
The source made the active and inactive calls. Unless noted, how the calls were made is not given here.

Legend:
[1] = test system: Wnt5a (protein binding on small-molecule microarray); assay: small molecules binding Wnt5a protein – biophysical, small-molecule microarray, 635/667 nm fluorescence, primary screen (AID 1142); conditions: 635 nm fluorescence, higher = more signal;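 further: fluorescence read at 667 nm with signal to noise per printed feature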
[2] = ATP-based viability of Huh7 replicon cells – cell-based, CellTiter-Glo luminescence, basal, 48 h, cytotoxicity control for HCV replication inhibitor project, primary screen (AID 1143); conditions: higher = more signal, called active from +8 up or from −8 down;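 further: Huh7 hepatoma cells carrying a hepatitis C replication reporter with no stimulus; test concentration not given here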
[3] = Pseudomonas biofilm growth suppression – PAO1 strain, BacTiter-Glo luminescence, LB-PBS, primary screen (AID 1144); conditions: P. aeruginosa PAO1 biofilm, 12 h, higher = more signal
[4] = basal CRE-LacZ reporter activity in PC12 – cell-based, unstimulated, primary screen (AID 1145); conditions: no forskolin, luminescence, 4.5 h, higher = more signal, called active from +8 up or from −8 down
[5] = forskolin-driven CRE-LacZ activity in PC12 – cell-based, CRE-LacZ reporter, forskolin-stimulated, primary screen (AID 1146); conditions: luminescence, 4.5 h, higher = more signal, called active from +8 up or from −8 down;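 further: PC12 cells with 6xCRE LacZ reporter stimulated by forskolin 10 µM; beta-galactosidase reporter signal reflecting CREB driven transcription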
[6] = molecular target: Streptavidin (Streptomyces avidinii) (UniProt P22629); assay: compounds binding control protein streptavidin – biophysical, small-molecule microarray, 635/667 nm fluorescence, artefact control for SMM compound annotation, primary screen (AID 1147); conditions: higher = more signal;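 further: signal reflects streptavidin binding to arrayed compounds as a control protein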
Streptavidin (Streptomyces avidinii), sequence (P22629 whole entry, looked up): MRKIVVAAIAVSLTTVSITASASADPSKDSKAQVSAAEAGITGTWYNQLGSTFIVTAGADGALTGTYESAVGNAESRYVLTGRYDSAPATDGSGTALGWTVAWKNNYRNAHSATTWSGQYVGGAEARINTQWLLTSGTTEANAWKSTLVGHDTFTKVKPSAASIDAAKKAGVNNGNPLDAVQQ

[7] = probe aInhba binding on compound microarray – biochemical, small-molecule microarray, 635/667 nm fluorescence, primary screen (AID 1148); conditions: higher = more signal;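 further: score merges 667nm spot fluorescence with signal-to-noise for antibody binding to printed compounds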
Torsin-1A (Homo sapiens) [8] = molecular target: Torsin-1A (Homo sapiens) (UniProt O14656); assay: TOR1A wild-type binding on microarray – cell lysate, small-molecule microarray, lysate, 635/667 nm, primary screen (AID 1149); conditions: COS7 hTOR1A-WT lysate, 635 nm fluorescence, higher = more signal
Torsin-1A (Homo sapiens), sequence (O14656 whole entry, looked up): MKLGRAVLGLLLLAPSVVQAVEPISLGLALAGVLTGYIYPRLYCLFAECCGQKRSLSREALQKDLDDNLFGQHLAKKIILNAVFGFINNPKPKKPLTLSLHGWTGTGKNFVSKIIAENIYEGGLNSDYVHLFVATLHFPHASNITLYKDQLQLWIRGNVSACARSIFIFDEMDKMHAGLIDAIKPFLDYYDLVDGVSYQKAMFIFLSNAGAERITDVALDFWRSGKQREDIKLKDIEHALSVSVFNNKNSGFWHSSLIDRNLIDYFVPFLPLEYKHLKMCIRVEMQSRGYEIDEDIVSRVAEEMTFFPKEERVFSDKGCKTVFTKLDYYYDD

Torsin-1A (Homo sapiens) [9] = molecular target: Torsin-1A (Homo sapiens) (UniProt O14656); assay: torsin A mutant lysate binding on microarrays – cell lysate, small-molecule microarray, COS7 lysate, 635/667 nm fluorescence, primary screen (AID 1150); conditions: COS7 hTOR1A mutant lysate, 635 nm fluorescence, higher = more signal;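 further: score pools 667 nm emission and signal to noise measuring lysate protein binding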
[10] = test system: Sonic hedgehog protein (Shh); assay: Sonic hedgehog microarray binding compounds – biochemical, small-molecule microarray, 635/667 nm fluorescence, primary screen (AID 1151); conditions: 635 nm fluorescence, higher = more signal;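 further: Shh protein binding to compounds spotted on small-molecule microarray slides; score combines spot fluorescence intensity with signal-to-noise across triplicate slides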
[11] = optical density shifts of acrAB sulA E. coli – strain DRC41, OD650, 48 h, E. coli filamentation inducer project, primary screen (AID 1152); conditions: higher = more signal, called active from +8 up or from −8 down;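 further: E. coli MC1000 strain DRC41 lacking acrAB efflux pump and sulA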
[12] = probe aLefty1 binding on compound microarray – biochemical, small-molecule microarray, 635/667 nm fluorescence, primary screen (AID 1153); conditions: higher = more signal;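 further: score merges spot fluorescence with signal-to-noise ratio from the scanned slide images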
[13] = plasmodial surface anion channel blockers, osmotic lysis – cell-based, P. falciparum Indochina, OD700, 1 h, primary screen (AID 1154); conditions: P. falciparum Indochina infected RBC osmotic lysis, higher = more signal, called active from +8 up or from −8 down
[14] = plasmodial surface anion channel blockers, osmotic lysis – cell-based, P. falciparum Indochina, OD700, 2 h, primary screen (AID 1155);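 further: lysis reports solute entry through the parasite surface anion channel PSAC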; conditions: P. falciparum Indochina infected erythrocytes, higher = more signal, called active from +8 up or from −8 down
[15] = changes in parasitized red cell lysis, either direction – P. falciparum Indochina, OD700, 3 h, PSAC antagonist project, primary screen (AID 1156); conditions: P. falciparum-infected erythrocytes, osmotic lysis, higher = more signal, called active from +8 up or from −8 down
[16] = plasmodial surface anion channel blockers, osmotic lysis – cell-based, P. falciparum Indochina, OD700, 18 h, primary screen (AID 1157); conditions: P. falciparum Indochina infected erythrocytes, osmotic lysis OD700, 18 h; higher = more signal, called active from +8 up or from −8 down
[17] = S6 kinase pathway phospho-S6 level changes – cell-based, A549, cytoblot, luminescence, serum-stimulated, primary screen (AID 1158); conditions: 5 h, higher = more signal;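 further: serum-stimulated A549 lung adenocarcinoma cells; signal is phosphorylated S6 detected by cytoblot immunostaining with HRP secondary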
[18] = molecular target: NADPH oxidase 2 (Homo sapiens) (UniProt P04839); assay: compounds shifting NOX2 Amplex Red fluorescence – cell-based, HEK293-NOX2, PMA-stimulated, NOX inhibitor project, primary screen (AID 1159); conditions: 45 min, higher = more signal, called active from +8 up or from −8 down; further: test concentration not given here
NADPH oxidase 2 (Homo sapiens), sequence (P04839 whole entry, looked up): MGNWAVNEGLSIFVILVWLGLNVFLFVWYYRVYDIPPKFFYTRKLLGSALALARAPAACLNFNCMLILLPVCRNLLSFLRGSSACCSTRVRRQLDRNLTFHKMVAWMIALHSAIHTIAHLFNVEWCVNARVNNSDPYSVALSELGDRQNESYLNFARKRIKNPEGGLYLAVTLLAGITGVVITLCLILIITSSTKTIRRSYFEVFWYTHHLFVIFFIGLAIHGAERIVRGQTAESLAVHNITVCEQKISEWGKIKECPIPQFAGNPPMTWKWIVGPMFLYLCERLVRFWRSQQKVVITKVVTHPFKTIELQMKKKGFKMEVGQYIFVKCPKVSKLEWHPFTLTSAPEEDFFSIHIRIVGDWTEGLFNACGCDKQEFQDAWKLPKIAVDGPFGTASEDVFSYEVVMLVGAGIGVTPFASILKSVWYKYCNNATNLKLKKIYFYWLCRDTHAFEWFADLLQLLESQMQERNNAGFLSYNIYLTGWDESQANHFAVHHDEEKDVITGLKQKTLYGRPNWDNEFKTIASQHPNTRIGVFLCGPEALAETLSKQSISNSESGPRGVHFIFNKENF

[19] = molecular target: NADPH oxidase 4 (Homo sapiens) (UniProt Q9NPH5); assay: compounds shifting NOX4 Amplex Red fluorescence – cell-based, HEK293-NOX4, tetracycline-induced, NOX inhibitor project, primary screen (AID 1160); conditions: HEK293-NOX4, Amplex Red H2O2 fluorescence, 45 min; higher = more signal, called active from +8 up or from −8 down
NADPH oxidase 4 (Homo sapiens), sequence (Q9NPH5 whole entry, looked up): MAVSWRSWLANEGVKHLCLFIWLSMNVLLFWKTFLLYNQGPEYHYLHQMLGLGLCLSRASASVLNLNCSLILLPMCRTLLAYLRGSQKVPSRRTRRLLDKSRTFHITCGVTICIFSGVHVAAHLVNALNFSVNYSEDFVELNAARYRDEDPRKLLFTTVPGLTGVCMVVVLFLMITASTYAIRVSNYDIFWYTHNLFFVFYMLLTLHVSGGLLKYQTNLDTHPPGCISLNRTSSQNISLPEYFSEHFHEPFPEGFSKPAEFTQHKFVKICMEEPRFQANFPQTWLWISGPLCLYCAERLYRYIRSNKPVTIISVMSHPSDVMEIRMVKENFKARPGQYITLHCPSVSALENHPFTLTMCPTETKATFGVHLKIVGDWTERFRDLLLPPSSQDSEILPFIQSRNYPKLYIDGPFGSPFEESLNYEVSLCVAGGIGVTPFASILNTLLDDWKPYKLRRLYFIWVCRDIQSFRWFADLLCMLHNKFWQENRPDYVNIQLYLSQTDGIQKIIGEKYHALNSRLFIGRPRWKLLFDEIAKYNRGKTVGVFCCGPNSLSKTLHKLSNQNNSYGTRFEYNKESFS

[20] = molecular target: NADPH oxidase 5 (Homo sapiens) (UniProt Q96PH1); assay: compounds shifting NOX5 Amplex Red fluorescence – cell-based, HEK293-NOX5, NOX inhibitor project, primary screen (AID 1161); conditions: HEK293-NOX5, ionomycin, 45 min, higher = more signal
NADPH oxidase 5 (Homo sapiens), sequence (Q96PH1 whole entry, looked up): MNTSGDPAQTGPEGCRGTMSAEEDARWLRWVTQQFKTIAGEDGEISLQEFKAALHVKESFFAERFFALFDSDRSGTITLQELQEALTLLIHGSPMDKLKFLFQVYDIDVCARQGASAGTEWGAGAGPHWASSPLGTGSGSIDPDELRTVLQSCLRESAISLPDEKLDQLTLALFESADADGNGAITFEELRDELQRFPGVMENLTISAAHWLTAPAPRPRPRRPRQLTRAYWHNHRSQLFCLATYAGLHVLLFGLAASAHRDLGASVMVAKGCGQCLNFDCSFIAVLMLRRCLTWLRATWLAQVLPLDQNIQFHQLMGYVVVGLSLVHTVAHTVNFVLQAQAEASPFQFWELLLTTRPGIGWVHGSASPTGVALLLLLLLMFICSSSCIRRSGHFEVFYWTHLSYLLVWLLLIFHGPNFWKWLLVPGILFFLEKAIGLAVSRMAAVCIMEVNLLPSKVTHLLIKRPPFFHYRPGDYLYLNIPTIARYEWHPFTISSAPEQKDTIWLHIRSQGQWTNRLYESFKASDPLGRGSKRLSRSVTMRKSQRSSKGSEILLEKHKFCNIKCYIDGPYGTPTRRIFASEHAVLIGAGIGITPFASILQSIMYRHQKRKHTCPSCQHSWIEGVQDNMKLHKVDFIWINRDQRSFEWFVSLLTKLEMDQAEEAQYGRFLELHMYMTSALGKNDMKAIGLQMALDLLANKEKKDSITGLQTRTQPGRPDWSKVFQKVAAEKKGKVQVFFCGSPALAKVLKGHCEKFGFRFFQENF

**Q.** With O=C(NC1CC1)[C@@H]1c2ccccc2C(=O)N(Cc2ccc(OC(F)(F)F)cc2)[C@H]1c1ccc(CO)cc1 as the compound, how does the composite z-score [1] read?
**A.** Its composite z-score is 0.227.

**Q.** What about the z-score [2] of the same compound?
**A.** Its z-score is -2.05 (inactive).

**Q.** What about the z-score [3] of the same compound?
**A.** Its z-score is -1.32 (inactive).

**Q.** And the z-score [4]?
**A.** The z-score was 0.441 (inactive).

**Q.** What about the z-score [5] of the same compound?
**A.** The z-score was -0.673 (inactive).

**Q.** What about the composite z-score [6] of the same compound?
**A.** The composite z-score was -0.894.

**Q.** And the composite z-score [7]?
**A.** The composite z-score was -0.176.

**Q.** And the composite z-score (Torsin-1A (Homo sapiens) [8])?
**A.** The composite z-score was -0.0394.

**Q.** And the composite z-score (Torsin-1A (Homo sapiens) [9])?
**A.** Its composite z-score is 0.136.

**Q.** And the composite z-score [10]?
**A.** The composite z-score was 0.391.

**Q.** What about the z-score [11] of the same compound?
**A.** The z-score was 0.93 (inactive).

**Q.** And the composite z-score [12]?
**A.** The composite z-score was 0.118.

**Q.** What about the z-score [13] of the same compound?
**A.** The z-score was 1.49 (inactive).

**Q.** What about the z-score [14] of the same compound?
**A.** Its z-score is -0.538 (inactive).

**Q.** And the z-score [15]?
**A.** The z-score was 2.44 (inactive).

**Q.** What about the z-score [16] of the same compound?
**A.** Its z-score is -1.2 (inactive).

**Q.** And the z-score [17]?
**A.** Its z-score is 0.358.

**Q.** What about the z-score [18] of the same compound?
**A.** The z-score was 0.0746 (inactive).

**Q.** What about the z-score [19] of the same compound?
**A.** Its z-score is -0.866 (inactive).

**Q.** And the z-score [20]?
**A.** Its z-score is -0.523.

**Q.** Which composite z-score [1] does the source give for CCCC=C(CCC)[C@@H](NC(=O)c1ccc(C(F)(F)F)cc1)c1ccc(C(F)(F)F)cc1 here?
**A.** Its composite z-score is 0.63.

**Q.** What about the z-score [2] of the same compound?
**A.** Its z-score is -2.78 (inactive).

**Q.** What about the z-score [3] of the same compound?
**A.** The z-score was 0.429 (inactive).

**Q.** And the z-score [4]?
**A.** The z-score was 0.779 (inactive).

**Q.** And the z-score [5]?
**A.** Its z-score is 0.34 (inactive).

**Q.** And the composite z-score [6]?
**A.** The composite z-score was 0.48.

**Q.** What about the composite z-score [7] of the same compound?
**A.** The composite z-score was 0.207.

**Q.** And the composite z-score (Torsin-1A (Homo sapiens) [8])?
**A.** The composite z-score was 0.342.

**Q.** And the composite z-score (Torsin-1A (Homo sapiens) [9])?
**A.** Its composite z-score is 0.587.

**Q.** And the composite z-score [10]?
**A.** The composite z-score was -0.605.

**Q.** And the z-score [11]?
**A.** The z-score was -1.35 (inactive).

**Q.** What about the composite z-score [12] of the same compound?
**A.** The composite z-score was 0.792.

**Q.** What about the z-score [13] of the same compound?
**A.** Its z-score is 1.23 (inactive).

**Q.** And the z-score [14]?
**A.** The z-score was 0.588 (inactive).

**Q.** What about the z-score [15] of the same compound?
**A.** Its z-score is -0.957 (inactive).

**Q.** And the z-score [16]?
**A.** The z-score was 1.25 (inactive).

**Q.** What about the z-score [17] of the same compound?
**A.** Its z-score is -0.523.

**Q.** What about the z-score [18] of the same compound?
**A.** The z-score was -0.0499 (inactive).

**Q.** And the z-score [19]?
**A.** The z-score was -0.414 (inactive).

**Q.** And the z-score [20]?
**A.** The z-score was 2.97.

**Q.** For C=CCNC(=O)[C@H]1[C@@H]2C(=O)O[C@@H](c3ccccc3)[C@@H](c3ccccc3)N2[C@@H](c2ccc(OCCO)cc2)[C@]12C(=O)Nc1ccccc12, which composite z-score [1] is on record?
**A.** Its composite z-score is -0.159.

**Q.** And the z-score [2]?
**A.** The z-score was -1.62 (inactive).

**Q.** What about the z-score [3] of the same compound?
**A.** Its z-score is -0.9 (inactive).

**Q.** What about the z-score [4] of the same compound?
**A.** Its z-score is 0.389 (inactive).

**Q.** What about the z-score [5] of the same compound?
**A.** The z-score was 1.1 (inactive).

**Q.** And the composite z-score [6]?
**A.** Its composite z-score is 0.917.

**Q.** What about the composite z-score [7] of the same compound?
**A.** Its composite z-score is -0.244.

**Q.** And the composite z-score (Torsin-1A (Homo sapiens) [8])?
**A.** Its composite z-score is 0.0646.

**Q.** What about the composite z-score (Torsin-1A (Homo sapiens) [9]) of the same compound?
**A.** Its composite z-score is 0.841.

**Q.** And the composite z-score [10]?
**A.** Its composite z-score is -0.0035.

**Q.** And the z-score [11]?
**A.** The z-score was 0.738 (inactive).

**Q.** What about the composite z-score [12] of the same compound?
**A.** Its composite z-score is 1.21.

**Q.** And the z-score [13]?
**A.** The z-score was 10.1 (active).

**Q.** And the z-score [14]?
**A.** Its z-score is 1.01 (inactive).

**Q.** And the z-score [15]?
**A.** The z-score was -0.444 (inactive).

**Q.** What about the z-score [16] of the same compound?
**A.** The z-score was 0.81 (inactive).

**Q.** And the z-score [17]?
**A.** The z-score was 0.0226.

**Q.** And the z-score [18]?
**A.** The z-score was 1.87 (inactive).

**Q.** And the z-score [19]?
**A.** Its z-score is 0.841 (inactive).

**Q.** And the z-score [20]?
**A.** Its z-score is -0.101.

**Q.** Which results are given for C#CCN1[C@@H](Cc2ccccc2)C(=O)O[C@H](Cc2ccccc2)[C@@H]1/C=C/C1CC1?
**A.** composite z-score [1]: -0.0041; z-score [2]: -3.05 (inactive); z-score [3]: 1.18 (inactive); z-score [4]: 2.12 (inactive); z-score [5]: -0.0861 (inactive); composite z-score [6]: -0.497; composite z-score [7]: -0.0763; composite z-score (Torsin-1A (Homo sapiens) [8]): 0.459; composite z-score (Torsin-1A (Homo sapiens) [9]): 0.84; composite z-score [10]: 0.482; z-score [11]: 0.827 (inactive); composite z-score [12]: -0.103; z-score [13]: -0.396 (inactive); z-score [14]: 0.317 (inactive); z-score [15]: -0.199 (inactive); z-score [16]: -0.48 (inactive); z-score [17]: -0.328; z-score [18]: -0.279 (inactive); z-score [19]: -0.284 (inactive); z-score [20]: -2.19
